Records with an inconclusive call do not appear. Activity calls are given as the source filed them. Rule for the calls: active = hit-call score of the fitted dose curve at least 0.9, where 1 is the maximum; inconclusive = response in the unintended direction; inactive = score below 0.9.
These molecules were tested against Cellular tumor antigen p53 (Homo sapiens) (UniProt P04637) (assay: TOX21_p53_BLA_p4_ratio: Tox21 HCT-116 p53 Agonism Beta-lactamase Assay, Ratio, Phase 4 (AID 2283601)).
Summary of the method: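 HCT116 cells carrying an inducible beta-lactamase reporter were plated at 4000 cells/well, rested 5 h, then exposed to compounds in DMSO (217-fold dilution) for 16 h at 37C. CCF4-AM substrate was loaded 2 h at room temperature; 460/530 nm emission ratio scored gain-of-signal versus DMSO.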

Cellular tumor antigen p53 (Homo sapiens), sequence (P04637 whole entry, looked up): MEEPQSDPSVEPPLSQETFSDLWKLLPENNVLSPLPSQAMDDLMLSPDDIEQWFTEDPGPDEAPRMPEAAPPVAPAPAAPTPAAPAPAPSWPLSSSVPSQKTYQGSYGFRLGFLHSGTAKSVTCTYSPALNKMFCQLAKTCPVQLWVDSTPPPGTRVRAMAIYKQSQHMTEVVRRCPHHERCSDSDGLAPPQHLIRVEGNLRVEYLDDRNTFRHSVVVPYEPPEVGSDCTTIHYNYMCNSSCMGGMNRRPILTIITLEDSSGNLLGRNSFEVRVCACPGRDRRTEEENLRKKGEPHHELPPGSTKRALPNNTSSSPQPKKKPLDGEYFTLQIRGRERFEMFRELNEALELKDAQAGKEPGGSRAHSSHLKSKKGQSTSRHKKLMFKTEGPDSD

| Structure (SMILES) | outcome |
| --- | --- |
| COCC(=O)O | inactive |
| CC(=O)OCCc1ccccc1 | inactive |
| CCOC(=O)C1=NOC(c2ccccc2)(c2ccccc2)C1 | inactive |
| COC(=O)c1ccccc1C | inactive |
| NNS(=O)(=O)c1ccc(Oc2ccc(S(=O)(=O)NN)cc2)cc1 | inactive |
| C=CCCCCCCCCO | inactive |
| CCOC(=O)c1ccc(C)cc1 | inactive |
| CC(C)CC(=O)OCc1ccccc1 | inactive |
| CC(C)COC(=O)CC(C(=O)OCC(C)C)S(=O)(=O)O (configuration not stated) | inactive |
| C=C(C)C(=O)OCCCCCCCCCCCC | inactive |
| c1ccc2cnccc2c1 | inactive |
| O=C(O)CC(C(=O)O)S(=O)(=O)O (configuration not stated) | inactive |
